Experimental data taken from PubChem BioAssay (NCI).
Compounds without any hit were thinned out: in the full panel of roughly 83,000, 20% have a hit.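 Note: values are percent growth. 100 is the growth of untreated cells, values between 100 and 0 indicate rising inhibition; between -100 and 0 indicates cell death.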 A number with no mark means an inactive call. Active and inactive are the calls of the source. The calls were made as follows: active = growth percent below 10; inactive = the rest.

Key:
Assay in all cases: NCI-60 one-dose screen, 48 h (100 = growth as untreated, 0 = no growth, -100 = all killed)
Conditions in all cases: 10 µM unless noted
DU-145 prostate = system: DU-145 prostate
K-562 leukemia = system: K-562 leukemia
MALME-3M melanoma = system: MALME-3M melanoma
MDA-MB-231 breast = system: MDA-MB-231 breast
RXF 393 renal = system: RXF 393 renal
SF-268 CNS = system: SF-268 CNS
SF-295 CNS = system: SF-295 CNS
SF-539 CNS = system: SF-539 CNS
M14 melanoma = system: M14 melanoma
HT29 colon = system: HT29 colon
SNB-75 CNS = system: SNB-75 CNS
SNB-19 CNS = system: SNB-19 CNS
U251 CNS = system: U251 CNS
PC-3 prostate = system: PC-3 prostate
SK-MEL-5 melanoma = system: SK-MEL-5 melanoma
UACC-62 melanoma = system: UACC-62 melanoma
LOX IMVI melanoma = system: LOX IMVI melanoma
SK-MEL-28 melanoma = system: SK-MEL-28 melanoma
HCT-15 colon = system: HCT-15 colon
UACC-257 melanoma = system: UACC-257 melanoma

| Compound | growth (DU-145 prostate) | growth (K-562 leukemia) | growth (MALME-3M melanoma) | growth (MDA-MB-231 breast) | growth (RXF 393 renal) | growth (SF-268 CNS) | growth (SF-295 CNS) | growth (SF-539 CNS) | growth (M14 melanoma) | growth (HT29 colon) | growth (SNB-75 CNS) | growth (SNB-19 CNS) | growth (U251 CNS) | growth (PC-3 prostate) | growth (SK-MEL-5 melanoma) | growth (UACC-62 melanoma) | growth (LOX IMVI melanoma) | growth (SK-MEL-28 melanoma) | growth (HCT-15 colon) | growth (UACC-257 melanoma) |
| --- | --- | --- | --- | --- | --- | --- | --- | --- | --- | --- | --- | --- | --- | --- | --- | --- | --- | --- | --- | --- |
| CCCCN(CCCC)c1ccc(C(=O)O)cc1 | 101% | 107% | 74% | 120% | 105% | 101% | 97.7% | 109% | 103% | 108% | 83.2% | 84.8% | 100% | 102% | 100% | 103% | 99.4% | 107% | – | – |
| CCN(CC)C(=O)C1(C)CCCC2(C)c3cc(OC(C)=O)ccc3CCC12 (stereo unspecified) | 99.9% | 58.6% | 86.4% | 103% | 92% | 86.5% | 85.1% | 89.2% | 112% | 82.9% | 80.9% | 96.5% | 81.5% | 76.2% | 67.6% | 73.1% | 101% | 88.5% | 87% | – |
| COc1ccc2cc(C(C)C(=O)Nc3ccc(S(=O)(=O)Nc4cc(C)on4)cc3)ccc2c1 (stereo unspecified) | 115% | 95% | 115% | 117% | 92% | 100% | 105% | 97.4% | 103% | 121% | 99.7% | 117% | 98.9% | 104% | 110% | 108% | 96.2% | 111% | 93.8% | – |
| Br/C(=N\Nc1nn[nH]n1)c1ccccc1 | 119% | 110% | 104% | 96.4% | 96.3% | 114% | 101% | 96.7% | 99% | 110% | 80.8% | – | 99.6% | 96.1% | 102% | 101% | 86.3% | 109% | 96.6% | – |
| COC(=O)[C@H](Cc1cn(C)cn1)NC(=O)[C@H](Cc1c[nH]c2ccccc12)NC(=O)Nc1cc(C(F)(F)F)cc(C(F)(F)F)c1 | -88.1% [100 µM] (active) | -59.3% [100 µM] (active) | -70.2% [100 µM] (active) | -92.4% [100 µM] (active) | -81.2% [100 µM] (active) | -79.9% [100 µM] (active) | – | -69.1% [100 µM] (active) | -83.8% [100 µM] (active) | -84.2% [100 µM] (active) | -85.5% [100 µM] (active) | -91% [100 µM] (active) | -89.5% [100 µM] (active) | -89.4% [100 µM] (active) | -51.3% [100 µM] (active) | -92.9% [100 µM] (active) | -83.5% [100 µM] (active) | -80.3% [100 µM] (active) | 27.7% [100 µM] | -67.6% [100 µM] (active) |
| CCN(CC)CCOC(=O)c1cccnc1 | 109% | 92.7% | 91.3% | 105% | 103% | 102% | 101% | 102% | 102% | 107% | 79.6% | – | 97.7% | 99.7% | 98% | 103% | 90.9% | 98.4% | 98.7% | – |
| OCCN1CCN(CC/C=C2/c3ccccc3Sc3ccc(C(F)(F)F)cc32)CC1 | 82.7% | 6.74% (active) | 69% | 80.7% | 59.6% | 70.7% | 88.7% | 87.6% | 58.5% | 15.8% | 56.5% | – | 41% | – | 56.5% | 14.4% | 65.5% | 68% | 71.1% | – |
| CC#Cc1nc(Nc2cc(C)[nH]n2)c2ccccc2n1 | -4.22% [100 µM] (active) | 9.48% [100 µM] (active) | -45.3% [100 µM] (active) | -34.5% [100 µM] (active) | -51% [100 µM] (active) | -72.5% [100 µM] (active) | – | 1.15% [100 µM] (active) | -27.3% [100 µM] (active) | 2.45% [100 µM] (active) | -14.3% [100 µM] (active) | 43% [100 µM] | -25.5% [100 µM] (active) | -28.8% [100 µM] (active) | -71.9% [100 µM] (active) | -84.1% [100 µM] (active) | -58.5% [100 µM] (active) | 40.5% [100 µM] | -0.521% [100 µM] (active) | -19.9% [100 µM] (active) |
| COc1ccc(/C=C/C(=O)/C=C/c2cc3ccccc3[nH]c2=O)cc1 | 81.2% | 4.13% (active) | 32.6% | 64.5% | 30.6% | 47.8% | 104% | – | 72.9% | 3.66% (active) | 61.6% | 79.6% | 13.7% | 52.4% | 86.7% | 53.5% | -21% (active) | 79.6% | 75.3% | 74.8% |
| COc1cc(OC)c(/C=C/c2ccc3ccccc3[n+]2C)c(OC)c1 | 22.3% | 9.98% (active) | 3.03% (active) | 28.2% | 34.5% | 18% | -32.7% (active) | -23.7% (active) | 15.9% | 3.11% (active) | 11.2% | – | 13.3% | 10.7% | -74% (active) | 0.263% (active) | -33.2% (active) | 9.89% (active) | 77.5% | – |
| CC(=O)O.[In] | 113% | 96.7% | 109% | 116% | 106% | 103% | – | 110% | 105% | 105% | 90.6% | 109% | 98.8% | 99.7% | 95.2% | 102% | 35.3% | 112% | 109% | 94.3% |
| CCOC(=O)CNS(=O)(=O)CC(=O)c1ccccc1 | 117% | 86.8% | 83% | 97.3% | 117% | 124% | 118% | – | 93.4% | 80.1% | 69.4% | 94.3% | – | 92% | – | 95.3% | 104% | 127% | 110% | 132% |
| COc1cc2c(c3c1c(=O)c1cccc(F)c1n3C)C=CC(C)(C)O2 | 92.9% | 74.6% | 75.9% | 58.4% | 88.8% | 102% | 91.8% | 89% | 101% | 74.6% | 99.1% | 104% | – | 72.3% | 94.2% | 75.6% | 88.8% | 94.4% | 71.8% | – |
| CC(=O)Oc1cc2ccccc2cc1C(C)C | 126% | 117% | 111% | 117% | 102% | 111% | 96.8% | 95% | 106% | 114% | 92.3% | – | 112% | 115% | 101% | 116% | 109% | 113% | 99.1% | – |
| CCCCCCC(C(=O)OCC)(C(=O)OCC)C1CCCCCC1 | 120% | 100% | 108% | 101% | 104% | 121% | 105% | 92.8% | 106% | 98.1% | 83.7% | 99.2% | – | 102% | 100% | 101% | 101% | 106% | 97.5% | – |
| C[n+]1c2ccccc2c(Nc2ccc(NS(=O)(=O)CCCCN=C(N)N)cc2)c2ccc(N)cc21 | 23.7% | 41% | 32.6% | 93.9% | 71% | 39.7% | 5.07% (active) | 43% | 53.2% | 34% | – | – | 30% | 48.3% | 34.2% | 50% | 33.5% | 72.7% | 79.2% | – |
